# Legend:
# Assay in all cases: DAPPL (digital affinity profiling via proximity ligation, sequencing); 10 mM Tris-HCl pH 7.5, 50 mM NaCl, 1 mM DTT, 4% glycerol, room temperature, 30 min; GST-TFs on glutathione beads, 16-mer random dsDNA library, 0.1% formaldehyde crosslink after washing; high values mean tight binding
# FLI1 = molecular target: T1, FLI1 (Homo sapiens, UniProt Q01543 1-452); settings: protein: recombinant; tags: N-terminal GST; dsDNA, one strand shown
# T1 sequence: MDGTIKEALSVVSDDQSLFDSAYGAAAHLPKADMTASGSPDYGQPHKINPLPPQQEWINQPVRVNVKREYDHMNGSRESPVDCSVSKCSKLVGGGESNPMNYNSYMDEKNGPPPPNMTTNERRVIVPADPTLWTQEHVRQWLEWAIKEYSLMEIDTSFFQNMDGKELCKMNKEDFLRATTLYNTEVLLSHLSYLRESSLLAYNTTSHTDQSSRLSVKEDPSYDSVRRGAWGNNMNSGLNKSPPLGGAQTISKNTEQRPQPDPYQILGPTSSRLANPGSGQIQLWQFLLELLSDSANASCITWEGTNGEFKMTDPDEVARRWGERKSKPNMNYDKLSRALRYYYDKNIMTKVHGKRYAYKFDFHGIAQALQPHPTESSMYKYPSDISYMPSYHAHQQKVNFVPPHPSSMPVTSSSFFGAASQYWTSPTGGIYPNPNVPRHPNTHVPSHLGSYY
# Method in brief: (§1)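 Human transcription factors were made in yeast as GST fusions, captured on glutathione beads and barcoded with DNA. With a tag-only sample included, the pool was incubated with 200 nmole of a random double-stranded 16-mer DNA library in Tris/NaCl/DTT/glycerol buffer at room temperature for 30 min, then crosslinked with 0.1% formaldehyde after washing, ligated by proximity, amplified and sequenced. For binding signal, each hexamer's read frequency for a factor is divided by its frequency for the tag-only sample.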
# ELK1 = molecular target: T2, ELK1 (Homo sapiens, UniProt P19419 1-428); settings: protein: recombinant; tags: N-terminal GST; dsDNA, one strand shown
# T2 sequence: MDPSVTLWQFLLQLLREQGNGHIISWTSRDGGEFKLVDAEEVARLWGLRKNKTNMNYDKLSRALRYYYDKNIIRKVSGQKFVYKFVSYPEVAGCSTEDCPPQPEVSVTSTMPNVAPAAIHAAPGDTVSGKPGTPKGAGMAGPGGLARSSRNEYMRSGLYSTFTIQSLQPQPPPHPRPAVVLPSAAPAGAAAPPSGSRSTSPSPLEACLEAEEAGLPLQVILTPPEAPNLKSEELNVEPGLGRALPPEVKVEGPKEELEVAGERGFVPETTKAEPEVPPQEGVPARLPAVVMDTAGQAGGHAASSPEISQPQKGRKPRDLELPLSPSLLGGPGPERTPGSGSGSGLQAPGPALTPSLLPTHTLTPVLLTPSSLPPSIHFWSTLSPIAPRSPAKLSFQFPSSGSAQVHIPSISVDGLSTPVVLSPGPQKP
# Method in brief: as §1
# GABPA = molecular target: T3, GABPA (Homo sapiens, UniProt Q06546 1-454); settings: protein: recombinant; tags: N-terminal GST; dsDNA, one strand shown
# T3 sequence: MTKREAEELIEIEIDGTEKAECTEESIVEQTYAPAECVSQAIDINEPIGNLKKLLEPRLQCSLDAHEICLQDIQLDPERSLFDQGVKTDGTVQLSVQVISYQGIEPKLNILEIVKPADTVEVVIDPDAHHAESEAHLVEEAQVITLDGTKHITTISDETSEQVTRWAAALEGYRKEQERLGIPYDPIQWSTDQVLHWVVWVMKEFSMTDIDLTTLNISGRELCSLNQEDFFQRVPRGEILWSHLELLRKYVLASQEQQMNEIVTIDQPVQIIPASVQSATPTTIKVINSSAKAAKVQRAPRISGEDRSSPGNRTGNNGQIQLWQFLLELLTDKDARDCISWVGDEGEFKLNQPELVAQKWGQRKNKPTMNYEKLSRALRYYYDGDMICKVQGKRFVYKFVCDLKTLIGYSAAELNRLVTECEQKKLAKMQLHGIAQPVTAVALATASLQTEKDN
# Method in brief: as §1
# ERG = molecular target: T4, ERG (Homo sapiens, UniProt P11308 1-479); settings: protein: recombinant; tags: N-terminal GST; dsDNA, one strand shown
# T4 sequence: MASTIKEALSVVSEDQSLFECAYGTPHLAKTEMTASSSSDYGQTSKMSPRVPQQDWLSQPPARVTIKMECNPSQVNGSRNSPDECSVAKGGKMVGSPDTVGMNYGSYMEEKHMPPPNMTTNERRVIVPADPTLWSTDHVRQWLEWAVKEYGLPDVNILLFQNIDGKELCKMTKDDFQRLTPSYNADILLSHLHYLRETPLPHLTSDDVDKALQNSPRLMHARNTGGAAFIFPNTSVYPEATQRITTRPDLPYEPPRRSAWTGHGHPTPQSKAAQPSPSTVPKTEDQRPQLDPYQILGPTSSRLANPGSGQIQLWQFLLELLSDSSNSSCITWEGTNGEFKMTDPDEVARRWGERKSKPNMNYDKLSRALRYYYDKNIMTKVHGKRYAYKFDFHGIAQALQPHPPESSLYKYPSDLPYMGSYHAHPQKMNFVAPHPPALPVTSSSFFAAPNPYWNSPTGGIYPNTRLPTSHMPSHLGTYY
# Method in brief: as §1
# ELF1 = ELF1 (Homo sapiens, UniProt P32519 1-619); settings: protein: recombinant; tags: N-terminal GST; dsDNA, one strand shown
# Chain of ELF1 (P32519 whole entry): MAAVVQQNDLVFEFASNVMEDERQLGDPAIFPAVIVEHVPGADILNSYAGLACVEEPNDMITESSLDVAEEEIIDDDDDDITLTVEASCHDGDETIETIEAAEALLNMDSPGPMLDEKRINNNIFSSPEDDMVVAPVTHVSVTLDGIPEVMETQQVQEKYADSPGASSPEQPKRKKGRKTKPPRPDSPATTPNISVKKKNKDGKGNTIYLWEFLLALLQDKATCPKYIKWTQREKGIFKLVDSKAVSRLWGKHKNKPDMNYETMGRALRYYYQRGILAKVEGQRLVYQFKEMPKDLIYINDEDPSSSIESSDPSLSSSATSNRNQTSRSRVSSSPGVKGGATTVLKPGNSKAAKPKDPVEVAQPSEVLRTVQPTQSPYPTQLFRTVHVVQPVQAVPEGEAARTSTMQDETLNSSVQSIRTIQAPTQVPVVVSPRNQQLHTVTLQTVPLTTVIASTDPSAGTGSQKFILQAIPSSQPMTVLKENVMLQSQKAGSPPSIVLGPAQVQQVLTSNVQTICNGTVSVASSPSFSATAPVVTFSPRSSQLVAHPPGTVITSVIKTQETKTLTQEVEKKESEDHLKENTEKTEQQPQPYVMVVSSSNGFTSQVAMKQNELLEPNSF
# Method in brief: as §1
# EHF = molecular target: T5, EHF (Homo sapiens, UniProt Q9NZC4 1-300); settings: protein: recombinant; tags: N-terminal GST; dsDNA, one strand shown
# T5 sequence: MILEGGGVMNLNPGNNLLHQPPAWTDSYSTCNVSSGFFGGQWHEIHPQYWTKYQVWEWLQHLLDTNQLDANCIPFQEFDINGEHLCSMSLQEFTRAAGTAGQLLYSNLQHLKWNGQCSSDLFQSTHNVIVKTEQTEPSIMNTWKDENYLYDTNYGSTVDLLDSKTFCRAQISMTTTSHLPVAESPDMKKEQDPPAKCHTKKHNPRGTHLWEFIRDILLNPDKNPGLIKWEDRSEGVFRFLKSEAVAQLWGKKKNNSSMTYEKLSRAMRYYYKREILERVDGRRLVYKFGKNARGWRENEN
# Method in brief: as §1
# SPI1 = SPI1 (Homo sapiens, UniProt P17947 1-270); settings: protein: recombinant; tags: N-terminal GST; dsDNA, one strand shown
# Method in brief: as §1
# SPIB = SPIB (Homo sapiens, UniProt Q01892 1-262); settings: protein: recombinant; tags: N-terminal GST; dsDNA, one strand shown
# Chain of SPIB (Q01892 whole entry): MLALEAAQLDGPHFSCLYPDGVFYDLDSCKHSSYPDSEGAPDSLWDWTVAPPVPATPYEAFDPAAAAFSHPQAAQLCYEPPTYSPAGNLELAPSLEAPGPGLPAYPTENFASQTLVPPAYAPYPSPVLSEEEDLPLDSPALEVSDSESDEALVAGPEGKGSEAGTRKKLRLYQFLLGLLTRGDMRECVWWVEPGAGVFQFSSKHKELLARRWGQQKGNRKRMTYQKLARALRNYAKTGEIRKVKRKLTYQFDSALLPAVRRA
# Method in brief: as §1
# ELK3 = molecular target: T6, ELK3 (Homo sapiens, UniProt P41970 1-407); settings: protein: recombinant; tags: N-terminal GST; dsDNA, one strand shown
# T6 sequence: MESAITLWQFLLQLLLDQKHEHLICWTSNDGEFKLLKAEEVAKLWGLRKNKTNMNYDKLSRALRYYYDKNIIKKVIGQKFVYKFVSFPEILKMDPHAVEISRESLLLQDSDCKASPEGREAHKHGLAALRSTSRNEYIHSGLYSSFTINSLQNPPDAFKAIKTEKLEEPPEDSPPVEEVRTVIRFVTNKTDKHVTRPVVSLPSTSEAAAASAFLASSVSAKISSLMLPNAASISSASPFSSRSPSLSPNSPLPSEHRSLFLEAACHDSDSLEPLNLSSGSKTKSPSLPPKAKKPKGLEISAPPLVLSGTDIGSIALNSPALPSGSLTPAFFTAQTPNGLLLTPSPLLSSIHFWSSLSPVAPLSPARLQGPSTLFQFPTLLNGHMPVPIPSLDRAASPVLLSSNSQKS
# Method in brief: as §1
# FEV = molecular target: T7, FEV (Homo sapiens, UniProt Q99581 1-238); settings: protein: recombinant; tags: N-terminal GST; dsDNA, one strand shown
# T7 sequence: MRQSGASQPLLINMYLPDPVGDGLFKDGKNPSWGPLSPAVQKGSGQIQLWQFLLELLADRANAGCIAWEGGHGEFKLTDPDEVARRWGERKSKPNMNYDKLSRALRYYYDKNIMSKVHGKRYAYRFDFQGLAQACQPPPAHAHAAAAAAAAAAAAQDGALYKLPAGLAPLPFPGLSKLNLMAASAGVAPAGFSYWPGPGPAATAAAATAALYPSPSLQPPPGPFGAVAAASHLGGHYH
# Method in brief: as §1
# ETV5 = ETV5 (Homo sapiens, UniProt P41161 1-510); settings: protein: recombinant; tags: N-terminal GST; dsDNA, one strand shown
# Chain of ETV5 (P41161 whole entry): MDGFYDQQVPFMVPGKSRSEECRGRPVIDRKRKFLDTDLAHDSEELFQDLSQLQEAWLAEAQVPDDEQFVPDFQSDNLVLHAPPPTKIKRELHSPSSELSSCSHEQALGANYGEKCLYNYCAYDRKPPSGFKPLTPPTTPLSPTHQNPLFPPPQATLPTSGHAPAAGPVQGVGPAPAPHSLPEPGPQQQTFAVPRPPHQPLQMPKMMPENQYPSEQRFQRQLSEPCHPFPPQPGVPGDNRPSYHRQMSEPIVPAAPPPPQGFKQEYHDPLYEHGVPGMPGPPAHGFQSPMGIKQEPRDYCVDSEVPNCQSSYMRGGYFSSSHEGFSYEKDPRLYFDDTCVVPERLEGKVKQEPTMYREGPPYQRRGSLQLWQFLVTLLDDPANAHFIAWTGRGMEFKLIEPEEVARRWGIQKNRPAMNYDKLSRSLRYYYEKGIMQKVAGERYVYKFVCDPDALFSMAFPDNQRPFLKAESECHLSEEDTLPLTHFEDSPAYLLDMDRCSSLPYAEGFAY
# Method in brief: as §1
# HSF1 = HSF1 (Homo sapiens, UniProt Q00613 1-529); settings: protein: recombinant; tags: N-terminal GST; chain copies: 3; dsDNA, one strand shown
# Chain of HSF1 (Q00613 whole entry): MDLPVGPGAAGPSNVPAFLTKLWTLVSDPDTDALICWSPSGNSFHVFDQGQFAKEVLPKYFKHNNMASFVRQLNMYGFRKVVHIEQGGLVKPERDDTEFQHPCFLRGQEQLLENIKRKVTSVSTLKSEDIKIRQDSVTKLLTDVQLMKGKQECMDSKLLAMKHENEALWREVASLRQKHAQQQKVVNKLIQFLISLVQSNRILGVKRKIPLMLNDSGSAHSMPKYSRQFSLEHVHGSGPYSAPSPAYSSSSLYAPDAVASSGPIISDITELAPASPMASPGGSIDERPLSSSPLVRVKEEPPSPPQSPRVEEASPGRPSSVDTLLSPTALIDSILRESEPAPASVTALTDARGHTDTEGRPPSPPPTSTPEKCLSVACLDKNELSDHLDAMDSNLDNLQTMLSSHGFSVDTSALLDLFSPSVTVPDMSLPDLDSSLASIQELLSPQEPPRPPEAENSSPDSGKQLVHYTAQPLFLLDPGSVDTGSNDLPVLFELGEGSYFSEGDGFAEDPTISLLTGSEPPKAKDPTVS
# Method in brief: as §1
# SPIC = molecular target: T8, SPIC (Homo sapiens, UniProt Q8N5J4 1-248); settings: protein: recombinant; tags: N-terminal GST; dsDNA, one strand shown
# T8 sequence: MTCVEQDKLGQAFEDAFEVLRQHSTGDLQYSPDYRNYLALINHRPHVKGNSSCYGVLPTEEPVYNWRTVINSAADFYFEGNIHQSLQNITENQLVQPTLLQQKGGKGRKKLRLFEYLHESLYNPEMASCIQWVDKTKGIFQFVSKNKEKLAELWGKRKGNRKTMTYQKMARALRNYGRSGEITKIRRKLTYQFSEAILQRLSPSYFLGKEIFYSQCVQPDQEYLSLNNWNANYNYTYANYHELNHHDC
# Method in brief: as §1
# ELF4 = ELF4 (Homo sapiens, UniProt Q99607 1-663); settings: protein: recombinant; tags: N-terminal GST; dsDNA, one strand shown
# Chain of ELF4 (Q99607 whole entry): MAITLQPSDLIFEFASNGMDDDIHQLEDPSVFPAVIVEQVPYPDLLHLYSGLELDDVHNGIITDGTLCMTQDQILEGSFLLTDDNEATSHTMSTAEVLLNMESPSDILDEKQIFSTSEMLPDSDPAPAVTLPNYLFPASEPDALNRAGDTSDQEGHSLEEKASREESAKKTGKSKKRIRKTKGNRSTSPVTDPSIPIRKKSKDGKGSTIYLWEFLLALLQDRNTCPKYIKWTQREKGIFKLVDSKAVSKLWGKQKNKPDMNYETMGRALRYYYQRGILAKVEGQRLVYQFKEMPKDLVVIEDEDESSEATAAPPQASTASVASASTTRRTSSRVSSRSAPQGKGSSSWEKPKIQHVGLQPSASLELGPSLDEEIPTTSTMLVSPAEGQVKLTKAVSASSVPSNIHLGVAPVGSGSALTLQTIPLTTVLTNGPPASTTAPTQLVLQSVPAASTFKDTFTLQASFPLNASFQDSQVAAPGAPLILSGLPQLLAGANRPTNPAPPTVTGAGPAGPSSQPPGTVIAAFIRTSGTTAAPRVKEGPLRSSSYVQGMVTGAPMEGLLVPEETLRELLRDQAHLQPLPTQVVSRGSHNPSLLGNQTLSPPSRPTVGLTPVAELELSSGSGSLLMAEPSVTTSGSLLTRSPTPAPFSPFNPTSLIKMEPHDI
# Method in brief: as §1
# ELK4 = molecular target: T9, ELK4 (Homo sapiens, UniProt P28324-2 1-405); settings: protein: recombinant; tags: N-terminal GST; dsDNA, one strand shown
# T9 sequence: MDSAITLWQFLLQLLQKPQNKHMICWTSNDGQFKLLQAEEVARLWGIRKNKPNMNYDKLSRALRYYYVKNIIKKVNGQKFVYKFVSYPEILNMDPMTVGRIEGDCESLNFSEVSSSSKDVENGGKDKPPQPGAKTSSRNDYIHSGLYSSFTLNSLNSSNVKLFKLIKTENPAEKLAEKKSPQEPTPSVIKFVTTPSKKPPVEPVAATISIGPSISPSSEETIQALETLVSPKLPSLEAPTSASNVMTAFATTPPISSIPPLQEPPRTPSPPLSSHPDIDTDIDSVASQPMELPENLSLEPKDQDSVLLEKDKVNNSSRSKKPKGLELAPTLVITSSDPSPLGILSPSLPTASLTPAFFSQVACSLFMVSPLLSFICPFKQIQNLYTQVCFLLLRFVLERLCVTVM
# Method in brief: as §1
# ETV2 = molecular target: T10, ETV2 (Homo sapiens, UniProt O00321 1-342); settings: protein: recombinant; tags: N-terminal GST; dsDNA, one strand shown
# T10 sequence: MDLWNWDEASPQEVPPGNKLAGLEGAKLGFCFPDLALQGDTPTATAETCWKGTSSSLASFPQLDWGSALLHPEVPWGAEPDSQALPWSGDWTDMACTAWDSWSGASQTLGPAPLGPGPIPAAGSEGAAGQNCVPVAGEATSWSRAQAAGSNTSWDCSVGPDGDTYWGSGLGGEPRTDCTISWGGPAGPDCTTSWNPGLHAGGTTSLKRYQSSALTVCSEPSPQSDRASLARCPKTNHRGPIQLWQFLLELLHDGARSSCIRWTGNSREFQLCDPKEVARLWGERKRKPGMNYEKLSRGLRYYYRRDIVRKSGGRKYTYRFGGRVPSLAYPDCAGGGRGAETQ
# Method in brief: as §1
# ELF3 = molecular target: T11, ELF3 (Homo sapiens, UniProt P78545 1-371); settings: protein: recombinant; tags: N-terminal GST; dsDNA, one strand shown
# T11 sequence: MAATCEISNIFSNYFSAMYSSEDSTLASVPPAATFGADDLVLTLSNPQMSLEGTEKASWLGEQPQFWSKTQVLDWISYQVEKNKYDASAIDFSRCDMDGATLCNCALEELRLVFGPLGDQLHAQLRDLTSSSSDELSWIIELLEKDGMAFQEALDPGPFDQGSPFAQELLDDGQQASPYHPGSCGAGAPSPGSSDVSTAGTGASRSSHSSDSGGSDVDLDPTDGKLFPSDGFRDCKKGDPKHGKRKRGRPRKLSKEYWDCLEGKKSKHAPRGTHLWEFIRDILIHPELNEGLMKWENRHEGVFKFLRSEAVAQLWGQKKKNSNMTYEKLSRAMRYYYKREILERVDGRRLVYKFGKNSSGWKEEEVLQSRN
# Method in brief: as §1
# CRX = CRX (Homo sapiens, UniProt O43186 1-299); settings: protein: recombinant; tags: N-terminal GST; dsDNA, one strand shown
# Chain of CRX (O43186 whole entry): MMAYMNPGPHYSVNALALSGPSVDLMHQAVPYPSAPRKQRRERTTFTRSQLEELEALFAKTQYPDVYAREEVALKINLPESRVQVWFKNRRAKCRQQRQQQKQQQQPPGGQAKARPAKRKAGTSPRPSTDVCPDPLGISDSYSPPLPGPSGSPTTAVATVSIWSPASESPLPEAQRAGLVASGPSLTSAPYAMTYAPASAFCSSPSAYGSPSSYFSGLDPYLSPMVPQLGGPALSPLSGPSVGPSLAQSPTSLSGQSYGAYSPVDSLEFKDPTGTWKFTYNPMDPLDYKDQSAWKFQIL
# Method in brief: as §1
# ETV1 = ETV1 (Homo sapiens, UniProt P50549 1-477); settings: protein: recombinant; tags: N-terminal GST; dsDNA, one strand shown
# Chain of ETV1 (P50549 whole entry): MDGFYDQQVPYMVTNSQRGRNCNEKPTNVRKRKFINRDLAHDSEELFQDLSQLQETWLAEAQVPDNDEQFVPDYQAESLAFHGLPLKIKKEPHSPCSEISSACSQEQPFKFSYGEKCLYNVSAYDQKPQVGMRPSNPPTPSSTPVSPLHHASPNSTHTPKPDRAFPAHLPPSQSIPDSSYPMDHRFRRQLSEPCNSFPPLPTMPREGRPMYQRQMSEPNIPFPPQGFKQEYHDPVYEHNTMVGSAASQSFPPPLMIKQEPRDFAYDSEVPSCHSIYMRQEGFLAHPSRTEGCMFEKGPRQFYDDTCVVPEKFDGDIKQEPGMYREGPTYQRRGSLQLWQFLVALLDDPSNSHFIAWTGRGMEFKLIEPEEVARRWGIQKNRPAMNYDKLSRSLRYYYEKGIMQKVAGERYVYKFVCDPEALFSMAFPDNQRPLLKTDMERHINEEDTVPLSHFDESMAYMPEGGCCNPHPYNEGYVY
# Method in brief: as §1
sequence,measurement,setting,value
GGTTTA,binding signal,FLI1,"1.12 fold enrichment (6-mer frequency, TF over GST control)"
same,binding signal,ELK1,"1.01 fold enrichment (6-mer frequency, TF over GST control)"
same,binding signal,GABPA,"1.05 fold enrichment (6-mer frequency, TF over GST control)"
same,binding signal,ERG,"1.1 fold enrichment (6-mer frequency, TF over GST control)"
same,binding signal,ELF1,"1.02 fold enrichment (6-mer frequency, TF over GST control)"
same,binding signal,EHF,"1.08 fold enrichment (6-mer frequency, TF over GST control)"
same,binding signal,SPI1,"1.09 fold enrichment (6-mer frequency, TF over GST control)"
same,binding signal,SPIB,"1.05 fold enrichment (6-mer frequency, TF over GST control)"
same,binding signal,ELK3,"1.07 fold enrichment (6-mer frequency, TF over GST control)"
same,binding signal,FEV,"1.05 fold enrichment (6-mer frequency, TF over GST control)"
same,binding signal,ETV5,"1.06 fold enrichment (6-mer frequency, TF over GST control)"
same,binding signal,HSF1,"1.29 fold enrichment (6-mer frequency, TF over GST control)"
same,binding signal,SPIC,"1.13 fold enrichment (6-mer frequency, TF over GST control)"
same,binding signal,ELF4,"1.06 fold enrichment (6-mer frequency, TF over GST control)"
same,binding signal,ELK4,"1.13 fold enrichment (6-mer frequency, TF over GST control)"
same,binding signal,ETV2,"1.15 fold enrichment (6-mer frequency, TF over GST control)"
same,binding signal,ELF3,"1.13 fold enrichment (6-mer frequency, TF over GST control)"
same,binding signal,CRX,"1.66 fold enrichment (6-mer frequency, TF over GST control)"
same,binding signal,ETV1,"1.05 fold enrichment (6-mer frequency, TF over GST control)"
